Screening data from PubChem.
Only some compounds are listed: those with a hit (about 3.1% of all), similar ones and a draw of the others.
VDR inh: blocks the human vitamin D receptor | P11473 | VDR-SRC2-3 peptide fluorescence polarization, 2 h | Potency, µM, usual class: inhibitors | 400,000 tested, 0.93% active | AID 504847
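Compounds are added to VDR with labelled SRC2-3 coactivator peptide and held 2 h at room temperature. Inhibition of the VDR–peptide interaction is then read as a change in fluorescence polarization.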
TSHR antag: antagonists of human thyroid stimulating hormone receptor; TSHR-expressing cells, TSH-stimulated cAMP HTRF, 2 h; stronger effect = lower value; activity change, negative = inhibition, % at 11.5 µM; 330,000 tested, 0.2% active;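 active = activity change below a set negative limit, meaning inhibition stronger than a set level, cut at about -70% in these data; inconclusive = activity change between two set negative limits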
Target sequence (P16473 whole entry, looked up): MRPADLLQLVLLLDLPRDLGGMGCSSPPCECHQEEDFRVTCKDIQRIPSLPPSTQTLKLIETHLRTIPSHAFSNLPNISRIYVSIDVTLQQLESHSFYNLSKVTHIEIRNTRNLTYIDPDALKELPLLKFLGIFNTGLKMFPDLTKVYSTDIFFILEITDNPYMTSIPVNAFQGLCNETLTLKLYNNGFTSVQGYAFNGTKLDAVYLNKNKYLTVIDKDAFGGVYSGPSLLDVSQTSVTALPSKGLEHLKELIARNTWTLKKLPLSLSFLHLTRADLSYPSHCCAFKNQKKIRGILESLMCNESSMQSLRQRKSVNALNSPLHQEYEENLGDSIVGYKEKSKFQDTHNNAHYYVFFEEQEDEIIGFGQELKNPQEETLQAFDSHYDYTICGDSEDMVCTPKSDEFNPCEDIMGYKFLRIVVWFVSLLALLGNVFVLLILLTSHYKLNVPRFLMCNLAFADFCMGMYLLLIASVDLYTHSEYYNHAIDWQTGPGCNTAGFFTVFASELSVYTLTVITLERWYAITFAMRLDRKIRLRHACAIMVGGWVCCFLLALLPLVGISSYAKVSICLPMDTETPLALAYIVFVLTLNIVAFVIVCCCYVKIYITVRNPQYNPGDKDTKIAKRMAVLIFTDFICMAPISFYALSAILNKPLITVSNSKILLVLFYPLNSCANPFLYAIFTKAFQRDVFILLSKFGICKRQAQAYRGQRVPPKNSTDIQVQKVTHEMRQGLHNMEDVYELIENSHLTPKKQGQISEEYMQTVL
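Competitive HTRF cAMP read-out (cryptate anti-cAMP antibody, cAMP-d2; 30 min, room temperature) in freshly harvested TSHR cells. Compounds added before TSH at EC80 (4nM final), followed by 2 hours' incubation at 37 deg C.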
PLK1 PBD block: inhibitors of human PLK1 polo-box domain binding. P53350. Plk1 PBD binding of FITC phosphopeptide, fluorescence polarization. Potency, µM, actives largely listed as inhibitors. 360,000 tested, 2.8% active. AID 720504; note: series mostly up to about 57 µM; nearly all actives have a fitted effect of over 65% in size
Vif-A3F inh: Vif-A3F binding inhibition. HeLa A3F-eYFP + Vif (tagged APOBEC3F with the HIV-1 protein that degrades it), YFP fluorescence increase. Potency, µM (series often up to 46.1 µM). 390,000 tested, 0.2% active; note: nearly all actives have a fitted effect of over 65% in size
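HeLa cells stably expressing A3F-eYFP plus Vif, plated and incubated overnight at 37 deg C, then exposed to compounds overnight at 37 deg C. Blocked degradation read as raised yellow fluorescence (Ex 488/Em 500-530).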
Vif-APOBEC3G blk: blocks the Vif interaction with human APOBEC3G; HeLa A3G-eYFP + Vif (tagged APOBEC3G with the HIV-1 protein that degrades it), YFP fluorescence, overnight; AID 602310; 410,000 tested, 0.076% active; Potency, µM (highest dose often 46.1 µM), usual class: inhibitors; note: nearly all actives have a fitted effect of over 60% in size
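Read-out is eYFP fluorescence (Ex 488/Em 500-530) from Vif-expressing HeLa A3G-eYFP cells; more signal means A3G escaped Vif-mediated degradation. Cells plated overnight, compound pinned in, incubated overnight at 37 deg C.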
Large screens that a line does not name were inactive; ! = not confirmed by another sample. Unless noted, calls come from the whole dose curve; as a rule, active = well fitted curve in the direction sought with a large enough effect; inconclusive = small, poorly fitted or top-dose-only effect, or another doubt; inactive = no such curve, though single readings can be large; an effect the other way counts as inactive or inconclusive.

C[C@H](NC(=O)C1CC(=O)N(c2ccc3c(c2)OCO3)C1)C(=O)NC1CCCC1 (some centres not stated)	VDR inh inconclusive, PLK1 PBD block 27µM
Cc1cc(NC(=O)CSc2nnc(C3COc4ccccc4O3)n2N)no1 (configuration not stated)	VDR inh inconclusive, PLK1 PBD block 7.52µM
O=c1c2ccccc2sn1-c1cccc(Cl)c1	PLK1 PBD block 3µM, Vif-A3F inh inconclusive (no result: VDR inh, TSHR antag)
O=C(Nc1ccc(S(=O)(=O)N2CCOCC2)cc1)c1ccc(Cl)c([N+](=O)[O-])c1	PLK1 PBD block 26.7µM (no result: TSHR antag)
Cc1cc(Oc2nc3ccccn3c(=O)c2/C=C(\C#N)C(=O)NC2CCS(=O)(=O)C2)ccc1Cl (configuration not stated)	VDR inh 32µM
N#Cc1ccc(/C=C\c2nccc3c2[nH]c2ccccc23)cc1	Vif-A3F inh inconclusive, Vif-APOBEC3G blk 13µM
CN(C)c1nc(C=C(C#N)C#N)c(Cl)n1-c1ccc(F)cc1	VDR inh 25µM, PLK1 PBD block 15µM, Vif-APOBEC3G blk inconclusive
O=C1/C(=C/C=C/c2ccco2)SC(=S)N1NS(=O)(=O)c1ccccc1	PLK1 PBD block 11µM
CCS(=O)(=O)c1c([N+](=O)[O-])ncn1C	Vif-APOBEC3G blk inconclusive
CCc1ccc(-n2c(Cc3ccccc3)nnc2SCc2nc(-c3cccs3)no2)cc1	none (no result: TSHR antag, PLK1 PBD block)
Cc1ccc(C(=O)Nc2cccc(-c3nc4ccccc4o3)c2)c(Cl)c1	Vif-A3F inh inconclusive (no result: TSHR antag, PLK1 PBD block)
COc1cc(OC)c(NC(=O)CCNC(=O)Cn2cnc3ccccc3c2=O)cc1Cl	PLK1 PBD block 13µM
COc1ccc(C2=NOC(C(=O)NCc3ccccc3)C2)cc1 (configuration not stated)	PLK1 PBD block 27µM, Vif-APOBEC3G blk inconclusive
COC(=O)c1ccccc1NC(=S)NC(NC(=O)c1ccco1)C(Cl)(Cl)Cl (configuration not stated)	none
CCOCC(=O)N1CCc2ccccc21	none
COC(=O)CCC(=O)OC1(C)C(=O)C=C2C=C(C3CC3)N(CCCOC(C)C)C=C2C1=O (configuration not stated)	VDR inh inconclusive, PLK1 PBD block 30µM
O=C1CN(C(=O)COC(=O)/C=C/c2ccco2)c2ccccc2N1	Vif-A3F inh inconclusive
COC(=O)N1C(=O)[C@@](CC(C)C)(c2ccccc2)N1C(=O)OC	none (no result: VDR inh, PLK1 PBD block, Vif-A3F inh, Vif-APOBEC3G blk)
c1ccc(CNc2nc(N3CCOCC3)nc(N3CCOCC3)n2)cc1	none
Cc1ccc(-c2nc(-c3cc4cccc(OCc5cccc(F)c5)c4oc3=O)no2)cc1	Vif-A3F inh 8.9µM (no result: TSHR antag, PLK1 PBD block)
CC1(c2ccc(Cl)cc2Cl)OCC(Cn2ccnc2)O1 (configuration not stated)	PLK1 PBD block 30µM, Vif-APOBEC3G blk inconclusive
O=C(CSc1nnc(COc2ccc(Cl)cc2)o1)N1CCN(c2ccccc2)CC1	VDR inh inconclusive, PLK1 PBD block 30µM
OC(Cn1ccnc1)c1ccc(Cl)cc1Cl (configuration not stated)	none
CCOC(=O)c1sc(=S)n(C)c1NC(=O)c1ccc(F)cc1	VDR inh inconclusive, PLK1 PBD block 5.32µM
O=[N+]([O-])c1ccc(Nc2nc(N/N=C/c3cccc(F)c3)nc(N3CCCC3)n2)cc1	none
CCOc1ccc(NC(=S)Nc2cc(-c3ccccc3)[nH]n2)cc1	none
CCOC(=O)N1CCN(C(=O)CSc2ccccc2)CC1	PLK1 PBD block 15µM
Cc1c(C(=O)Nc2nccs2)sc2nc(-c3cccs3)cc(C(F)(F)F)c12	none
N#Cc1cc2ccccc2nc1SCC(=O)Nc1ccccc1N1CCOCC1	Vif-A3F inh 25µM, Vif-APOBEC3G blk inconclusive
COc1cccc(Nc2ncc3nc(CCc4ccccc4)c(=O)n(Cc4cccs4)c3n2)c1	none (no result: TSHR antag, PLK1 PBD block, Vif-A3F inh, Vif-APOBEC3G blk)
COc1cc(/C=C2\SC(=O)N(CC(=O)Nc3ccccc3F)C2=O)cc(Cl)c1O	Vif-A3F inh inconclusive
